# Results from PubChem BioAssay (NCI).
# The panel holds about 79,000 compounds, 15% with a hit somewhere; the sample as a whole holds those more often. Unmarked numbers belong to inactive results. The source made the active and inactive calls. Rule as the data show it: active = growth inhibition above about 70%; inactive = the rest.
# Key:
# [1] = NCI Yeast Anticancer Drug Screen. Data for the rad50 strain (AID 155);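 also: 0% = growth of vehicle-only cultures of the same strain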; details: S. cerevisiae rad50 strain growth inhibition; at 50.0 µM; hits give high values
# Method in brief: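 Growth of the mutant yeast was measured after compound exposure and referenced to vehicle-treated cultures.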
# [2] = NCI Yeast Anticancer Drug Screen. Data for the mec2-1 strain (AID 157); details: S. cerevisiae mec2-1 strain, at 50.0 µM, hits give high values
# Method in brief: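 mec2-1 yeast strain, carrying an alteration in DNA damage repair or cell cycle control, was exposed to compounds; growth inhibition was measured relative to vehicle-treated controls.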
# [3] = NCI Yeast Anticancer Drug Screen. Data for the sgs1 mgt1 strain (AID 161);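 also: 0% = growth of cultures given vehicle only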; details: S. cerevisiae sgs1 mgt1 strain, at 50.0 µM, hits give high values
# Method in brief: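 Yeast cells carrying a defined DNA-repair defect were exposed to test compounds. Growth inhibition was measured relative to vehicle-treated controls.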
# [4] = NCI Yeast Anticancer Drug Screen. Data for the cln2 rad14 strain (AID 165);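 also: 0% = growth equal to vehicle treated cultures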; details: S. cerevisiae cln2 rad14 strain, at 50.0 µM, hits give high values
# Method in brief: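 Yeast carrying cln2 and rad14 alterations (cell cycle control and DNA damage repair) were exposed to compounds. Growth inhibition was measured against vehicle-treated controls.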
# [5] = NCI Yeast Anticancer Drug Screen. Data for the bub3 strain (AID 167); details: S. cerevisiae bub3 mutant strain, at 50.0 µM, hits give high values
# Method in brief: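 Whole-cell yeast assay. The mutant strain was incubated with compounds, and growth inhibition was determined by comparison with vehicle-treated cells.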
# [6] = NCI Yeast Anticancer Drug Screen. Data for the mlh1 rad18 strain (AID 175); details: S. cerevisiae mlh1 rad18 strain growth inhibition; at 50.0 µM; hits give high values
# Method in brief: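 Growth inhibition of the yeast strain was measured after compound exposure and expressed relative to vehicle-treated controls. The strain carries defined defects in DNA damage repair.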
SMILES,growth inhibition [1] [%],growth inhibition [2] [%],growth inhibition [3],growth inhibition [4] [%],growth inhibition [5] [%],growth inhibition [6]
NCC(O)COCc1ccccc1 (centres undefined),-16.1,-24.4,-1.65%,-28.1,-1.6,-0.35%
CCOC(=O)c1c[nH]n(Cc2ccccc2)c1=O,12,13.4,2.95%,-23.2,13.6,-1.2%
c1ccc(C2SCCCS2)cc1,33.2,5.25,17.8%,18.4,-4.5,18.4%
COC(=O)/C(=C/c1ccccc1)N(C(C)=O)C(C)=O,0.05,-1.6,10.3%,-1.5,13.4,8.5%
CC1=C(CCC(C)CO)O[C@H]2C[C@H]3[C@@H]4CC[C@H]5C[C@@H](O)CC[C@]5(C)[C@H]4CC(=O)[C@]3(C)[C@@H]12 (some centres undefined),64.3,28.6,84% (active),38.4,67.3,70.8% (active)
CC(CO)(CO)Nc1ncnc2ccccc12,-4.5,-12,-30.9%,-26.4,-36.9,9.7%
O=C(O)CCCCCNCC(CNCCCCCC(=O)O)(C(=O)O)C(=O)O,7.7,-2.8,-2.7%,-8.5,-1.05,5.2%
O=c1[nH]c(CCCc2ccccc2)c(Br)c(=O)[nH]1,-1.5,-7.65,3.35%,-4.35,15.1,24.4%
N#CC1CC12c1ccccc1C(=O)c1ccccc12 (centres undefined),-1.9,0.25,0.8%,-16.1,-21.4,-4.75%
CCOc1ccc(C2Oc3c(cccc3OC)C=C2[N+](=O)[O-])cc1OCC (centres undefined),38.8,38.9,32.5%,11.4,42.2,5.7%
Cc1cc(=O)[nH]c(NN2C(Cl)C(=O)C2c2ccc(Cl)cc2)n1 (centres undefined),10.6,7.45,4.2%,-7.9,8,-18.4%
COc1cc2c(c(O)c1C)C(=O)CC(c1ccccc1)O2 (centres undefined),15.4,-46.3,16%,2.15,-4.25,11.7%
CCOC(=O)C1=C(C)N(NC(N)=O)C(C)(O)C12CCOC2=O (centres undefined),32,0,-10.8%,13.1,3.2,39%
CCCCCCCCCCCCCCCCc1ccc(CCCC(=O)O)cc1,-20.8,-16.2,-13.3%,5.45,-17.3,12.5%
Cc1ccc(C)c(NC(=O)Oc2ccc(Br)cc2Br)c1,11.4,5.9,3.4%,-28.1,-1,18.1%
Cc1n(C)c(=O)c2ccccc2[n+]1C,5.35,5.75,-7%,-3.3,1.95,6.4%
Cc1ccc(-c2cs/c(=N\N=C3/CSC(=O)N3Cc3ccccc3)n2-c2ccccc2)cc1,41.1,22.8,12.1%,0.35,-2.55,40.4%
CCCCc1c2c(nc3c1CCCC3O)CCCC2 (centres undefined),-40.4,-63,-13.9%,13.2,-8.1,-23.9%
CCOC(=O)C(=Cn1c(=S)[nH]c2cc(C)ccc21)C(=O)OCC,-19.8,-39.1,-16.2%,13.6,0.1,-11.8%
O=c1c(O)c(O)c1=O,1.3,-7,0.8%,0.7,9.3,-15.5%

SMILES,growth inhibition [1] [%],growth inhibition [2] [%],growth inhibition [3],growth inhibition [4] [%],growth inhibition [5] [%],growth inhibition [6]
COc1ccccc1N/C(=C\C(=O)C(=O)NC12CC3CC(CC(C3)C1)C2)c1ccccc1,11.4,2.55,8.65%,2.25,3.75,14.2%
Nc1ccc(N)c(N)c1,26.3,53.1,31.4%,-31.2,-4.9,6.8%
Cc1cccc(NC(=O)/C(=N\NC(C)(C)C)C2NC(=S)NC2=O)c1C (centres undefined),-2.25,-29.8,-38.5%,-6.6,-16.4,-39.1%
CC(=O)OC1CC2CC1C1CC=CC21 (centres undefined),35.2,-2,-0.4%,34.1,2.4,14.4%
Cc1ccc(S(=O)(=O)O/N=C2\CCC\C2=C/c2ccccc2)cc1,7.65,-2.25,26%,14.6,-8.55,23.8%
OC1CCC2=C(C1)C1CCC2C1 (centres undefined),9.05,-10.7,-11.8%,-18.4,-12,15.8%
COc1ccc(-c2ccccc2C(=O)O)cc1,-2.65,-14.8,5.8%,-12.5,-7.2,8.1%
CC(Oc1ccc2c(-c3ccc(Cl)cc3)cc(=O)oc2c1)C(=O)O (centres undefined),-15.9,-4.15,13.6%,19.1,-7.15,32.9%
NCCCCC(C(=O)NCC(=O)O)N(C(=O)OCc1ccccc1)C(=O)OCc1ccccc1 (centres undefined),-2,-4.6,-0.55%,-33.1,-2.2,-2.05%
Cn1cnc([N+](=O)[O-])c1Sc1nc2ncccc2[nH]1,-5.6,-7.1,-20.1%,16.6,-8.9,0%
O=C1CCC(c2ccccc2)(c2ccccc2)CC1,31.8,-24.6,-16.1%,-15.5,0.15,17.5%
O=c1[nH]c2cc([N+](=O)[O-])ccc2nc1/C(=N\Nc1ccccc1)C(O)c1ccc2c(c1)OCO2 (centres undefined),26.5,5.4,21.6%,29.4,10.2,41.1%
CCCCCCC1NC(=S)N(c2ccccc2)C1=O (centres undefined),-12.1,0.5,48.5%,-5,21.2,-6.2%
Cc1ccc(/C=C/C(=O)c2c([O-])on[n+]2-c2ccccc2)cc1,2.6,-7.85,21.9%,14.9,5,-4.8%
CCOC(=O)C(/C=C/c1cc(C)c(C)c(C)c1)(NC=O)C(=O)OCC,-3.25,2.55,9.6%,5.75,12.1,-1.3%
O=C1c2ccccc2C(=O)c2c(NCCNC(=O)C3CCCN3)ccc(NCCNC(=O)C3CCCN3)c21 (centres undefined),-1.25,-11.7,21.8%,3.4,-3.7,-85.5%
CC#Cc1c(C#CC)c(OC)c2c(c1OC)C(=O)c1ccccc1C2=O,-20.9,-29.3,-26.2%,3.3,-8.2,-25.1%
CC(/C=N/N(C)C)=N\N(C)C,-3.75,5.3,-5.65%,-60.4,32.2,-21.4%
CCOC(=O)Nc1cccc(Cl)c1Cl,-31.1,-39.1,-22.4%,6.75,-27.9,-8%
